Measured values taken from PubChem BioAssay (Tox21).
Results filed as inconclusive are left out. Values without a mark were called inactive. Activity calls are given as the source filed them. Calls follow the shape of the dose curve; as a rule, active = well fitted cell-killing curve with a large enough effect in the repeat runs; inconclusive = weak or mixed curves, or effect the other way; inactive = no such curve, though single readings can be large or run the other way.

Test: qHTS assay to identify small molecule agonists of the estrogen receptor alpha (ER-alpha) signaling pathway in the presence of an antagonist - cell viability counter screen (AID 1259386);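 also: cells exposed to compounds for 22 h at 37 °C before the viability read; nearly all actives have a fitted effect of over 30% in size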
Details: VM7Luc4E2 viability, CellTiter-Fluor fluorescence, 22 h; series mostly up to 92.4 µM; activity change, negative = cytotoxicity: at the top concentration
From the text: National Center for Advancing Translational Sciences [NCATS]
NIH Chemical Genomics Center [NCGC]
U.S. Environmental Protection Agency [EPA]
National Institutes of Environmental Health Sciences [NIEHS]
National Toxicology Program [NTP]
U.S. Food and Drug Administration [FDA]
Estrogen receptor (ER), a member of nuclear hormone receptor plays an important role in development, metabolic homeostasis and reproduction. Two subtypes of ER, ER-alpha and ER-beta, have similar expression patterns with some uniqueness in both types. Endocrine disrupting chemicals (EDCs) and their interactions with steroid hormone receptors like ER causes disruption of normal endocrine function. Therefore, it is important to understand the effect of environmental chemicals in ER signaling pathway. For identifying ER agonists, VM7Luc4E2 cell line has been used in the current assay.
VM7Luc4E2 cell line (provided by Denison MS, University of California) endogenously expresses full-length ER-alpha and is stably transfected with a plasmid containing four estrogen responsive elements (ERE) upstream of a luciferase reporter gene. This current screening for measuring luciferase reporter gene activity using VM7Luc4E2 cells against Tox21 10K library collection is a confirmation study on agonist mode screening in presence of ER-antagonist (ICI-182,780) at 10.0nM final concentration. The cytotoxicity of the compounds was tested in parallel by measuring the cell viability using CellTiter-Fluor assay system (Promega, Madison, WI) in the same wells.
Tox21 Assay Protocol Summary:
VM7Luc4E2 cells were cultured in phenol red free assay medium containing 10% charcoal stripped FBS for 5 days prior to the assay. The cells were dispensed at 4,000 cells in 4uL of assay medium per well into white wall/solid-bottom 1536-well plates (Corning Life Sciences, Corning, NY) using a Multidrop Combi (Thermo Fisher Scientific Inc., Waltham, MA) dispenser. After the assay plates were incubated at 37C and 5% CO2 for 24hr, 1uL of 10.0nM (final concentration) ICI-182,780 or assay buffer was added using two separate tips of Flying Reagent Dispenser (FRD, Aurora Discovery, San Diego, CA). Then 23nL of compounds dissolved in DMSO at 15 concentrations and positive controls or DMSO only was transferred to the assay plates by a Pintool station (Wako, San Diego, CA). The assay plates were incubated at 37C and 5% CO2 for 22hr. After 21hr incubation at 37C, 1uL/well CellTiter-Fluor reagent (Promega Corporation, Madison, WI) was added to each well using FRD and after 1hr incubation at 37C and 5% CO2, the fluorescence signal was measured on ViewLux plate reader (PerkinElmer, Shelton, CT).
% is scaled to controls: 0 for no effect and ±100 for the full control effect; potency is read from the fitted curve at half-maximal effect.

| SMILES | activity change, negative = cytotoxicity | Potency |
| --- | --- | --- |
| c1cc2c3c(c1)ccc1cccc(c13)C2 | 0.277% |  |
| Clc1nc2ccccc2s1 | -9.22% |  |
| CCN1CCN(c2cc(-c3ccc(F)cc3)c3c(n2)CCCCCC3)CC1 | -2.28% [at 19 µM] |  |
| CCCCNc1c(C(=O)OCC)c(C)nc2c1cnn2CC | -4.01% [at 42.5 µM] |  |
| Cc1ccc2ccc3cccc4ccc1c2c34 | 0.723% |  |
| COc1ccc(-n2nc(CCC(=O)N(C)O)cc2-c2ccc(Cl)cc2)cc1 | -4.57% [at 42.5 µM] |  |
| CC(C)(c1cc(Br)c(OCCO)c(Br)c1)c1cc(Br)c(OCCO)c(Br)c1 |  | 53.3 µM (active) |
| CCCCCCCC/C=C/CCCOC(C)=O | -0.558% |  |
| CCc1cccc(C)c1 | 0.818% |  |
| C/C=C/c1ccc(OC)c(OC)c1 | 1.27% |  |
| CCN(CC)CCOc1ccc(C(O)(Cc2ccc(Cl)cc2)c2ccc(C)cc2)cc1 (stereo not given) | 0.744% [at 42.5 µM] |  |
| Clc1cccnc1 | 1.75% |  |
| N#CSCSc1nc2ccccc2s1 | 1.94% |  |
| CCCCOC(=O)C(C)CC (stereo not given) | -1.01% |  |
| CCCCCCCC/C=C\CCCCCCCC(=O)NCc1ccc(O)c(OC)c1 | 1.95% [at 42.5 µM] |  |
| CC(C)=CC1CC(C)CCO1 (stereo not given) | -2.36% |  |
| CCCN(CCc1cccs1)[C@H]1CCc2c(O)cccc2C1 | -11.7% [at 42.5 µM] |  |
| CC(=O)C=O | 0.799% |  |
| CCCCCCCCCCCC(=O)N(CC)CC | -6.98% |  |
| C=C(c1ccc(C(=O)O)cc1)c1cc2c(cc1C)C(C)(C)CCC2(C)C |  | inactive |

| SMILES | activity change, negative = cytotoxicity | Potency |
| --- | --- | --- |
| CC(=O)OC(OC(C)=O)c1ccc([N+](=O)[O-])o1 |  | 49.4 µM (active) |
| CCOC(=O)CN | 2.5% |  |
| OCCCS | 1.69% |  |
| C=CC(=O)OCCN(CC)CC | 0% |  |
| O=C1OC(=O)c2cccc3cccc1c23 | -2.91% |  |
| COc1ccc(C#N)cc1 | -16.8% |  |
| CCN(CC)CCNc1ccc(CO)c2sc3ccccc3c(=O)c12 |  | 10.6 µM (active) |
| CCCCOCC | 2.15% |  |
| CC1CCCNC1 (stereo not given) | 1.38% |  |
| CC(CN(C)C)CN1c2ccccc2CCc2ccccc21 (stereo not given) | 1.02% [at 42.5 µM] |  |
| C=CC(C)C#N (stereo not given) | -1.01% |  |
| CCc1ccc(C)nc1 | 1.11% |  |
| CCC1CCCCC1 | -5.83% |  |
| CC(C)(C)CC(C)(C)c1ccccc1O |  | 61.4 µM (active) |
| OCCC(O)CO (stereo not given) | 0.297% |  |
| CC(C)(c1cc(Br)c(O)c(Br)c1)c1cc(Br)c(O)c(Br)c1 |  | inactive |
| CN(C)CCN1CCOCC1 | 6.12% |  |
| CCN(CC)CCOC(=O)C1(C2CCCCC2)CCCCC1 | -9.71% [at 42.5 µM] |  |
| O[C@@H](c1cc(C(F)(F)F)nc2c(C(F)(F)F)cccc12)[C@H]1CCCCN1 | 9.15% [at 42.5 µM] |  |
| Clc1ccc(C(Cn2ccnc2)OCc2c(Cl)cccc2Cl)c(Cl)c1 (stereo not given) | 0.574% [at 42.5 µM] |  |
